This passage reports inhibition results from PubChem BioAssay.

A number with no mark means an inactive call. The rule behind the calls is not given here.

The test deals with Pantothenate synthetase (Mycobacterium tuberculosis (strain ATCC 25618 / H37Rv)) (UniProt P9WIL5). Nature of the test: Coupled enzyme confirmation of inhibitors against recombinant Mtb PanC (AID 375).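 Note: 0% = full reaction with vehicle and 100% = no enzyme background.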 Particulars: coupled enzyme assay; at 10 µM, active compounds read high.
Chain of Pantothenate synthetase (Mycobacterium tuberculosis (strain ATCC 25618 / H37Rv)) (P9WIL5 whole entry, looked up): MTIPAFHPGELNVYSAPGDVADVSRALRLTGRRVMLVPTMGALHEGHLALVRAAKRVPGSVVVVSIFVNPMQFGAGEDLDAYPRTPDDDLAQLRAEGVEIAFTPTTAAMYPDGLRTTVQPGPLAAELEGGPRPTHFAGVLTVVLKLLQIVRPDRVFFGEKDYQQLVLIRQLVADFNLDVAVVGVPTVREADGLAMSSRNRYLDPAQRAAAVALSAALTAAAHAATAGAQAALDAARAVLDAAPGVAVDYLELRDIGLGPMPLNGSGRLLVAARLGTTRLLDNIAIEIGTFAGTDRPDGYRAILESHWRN
With `COc1ccc(-c2cc3n(n2)CCc2nc4ccccc4n2-3)cc1`, the inhibition is 0%.

`CCn1cc(C(=O)NCCCOC)c(=O)c2cc(S(=O)(=O)N(C)C)ccc21`: the inhibition is 0%.

As for `CSc1nnc(-c2ccc(NC(=O)CCc3ccccc3)cc2)n1C`, the inhibition is 0%.

With `CC1=C(C(=O)OCc2ccccc2)C(c2ccco2)n2ncnc2N1` (stereo not drawn), the inhibition is 0%.

For the molecule `CC(=O)Nc1ccc(NC(=O)Cn2cc3c(n2)CCC(C)C3)cc1` (stereo not drawn), the inhibition was 3%.

With `Nn1c(SCC(=O)Nc2ccc3c(c2)OCCO3)nnc1C(F)(F)F`, the inhibition is 4%.

For the molecule `CCCOc1ccccc1C1CC(=O)Nc2cc3c(cc21)OCCO3` (stereo not drawn), the inhibition is 2%.

Consider `NC(=O)C(Cc1ccccc1)NS(=O)(=O)c1ccc(N2CCCC2=O)cc1` (stereo not drawn), for which the inhibition is 0%.

`Cn1ccnc1SCC(=O)Nc1ccc2ccccc2c1`: the inhibition is 2%.

In the case of `Cc1nnc(NC(=O)c2ccccc2F)s1`, the inhibition was 0%.

For the molecule `COc1ccc(CCNC(=O)CSc2nnc(CNc3ccc(Cl)cc3)o2)cc1OC`, the inhibition is 0%.

On to `COc1ccccc1N1CCN(C(=O)N2CCOCC2)CC1`, for which the inhibition was 0%.

For `CC1(c2ccc(Cl)cc2)NC(=O)N(CC(=O)NC(=O)NCc2ccco2)C1=O` (stereo not drawn), the inhibition is 1%.

For the molecule `COc1cc2c(C)nc(C)c(C#N)c2cc1OC`, the inhibition is 0%.

As to `Cc1cc(C)c(C)c(OCC(=O)NCC2CCCO2)c1` (stereo not drawn), the inhibition was 0%.

Turning to `COC(=O)C(F)(F)Sc1c(C)[nH]c2ccccc12`, the inhibition was 3%.

Regarding `COc1cc(OC)nc(NC(=O)CSc2nc3ccccc3o2)n1`, the inhibition is 11%.

`CCn1cc(C(=O)NCCC2=CCCCC2)c(=O)c2cc(S(=O)(=O)N(C)C)ccc21`: the inhibition was 0%.

Broadly, the inhibition is how much of the control response was suppressed.
